Source: PubChem BioAssay
ALDH1A1 block: ALDH1A1 (human) enzyme inhibition. P00352. Purified ALDH1A1, NADH fluorescence, propionaldehyde substrate. Potency, µM (series often up to 75.3 µM), without a hit: at the top dose activity, negative = inhibition, usual class: inhibitors. 220,000 tested, 7.3% active. AID 1030; active = well fitted inhibition curve with a large enough effect, not every such curve was filed as active; inconclusive = small, poorly fitted or top-dose-only effect, or another doubt; inactive = no such curve, though single readings can be large or run the other way;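 also: plate controls were no enzyme wells and a reference inhibitor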
Gal4-VP16 FLuc: Gal4-VP16 reporter inhibition counter-screen. Drosophila S2 Gal4-VP16 UAS-luciferase, luminescence, 20 h. Potency, µM (highest dose often 53.6 µM), inactives show top-dose activity, negative = inhibition, hits mostly inhibitors. 310,000 tested, 3.5% active;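 also: Gal4-VP16 expression switched on by copper sulfate through the metallothionein promoter; nearly all actives have a fitted effect of over 50% in size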
RORgamma inh: ROR gamma (mouse) transcription inhibition | 310,000 tested, 5.4% active | Drosophila S2 Gal4-RORgamma UAS-luciferase reporter, 20 h | AID 2551 | Potency, µM (doses to about 53.6 µM), without a hit: top-dose activity change, negative = inhibition, most hits filed as inhibitors | P51450; also: nearly all actives have a fitted effect of over 60% in size
Target sequence (P51450 whole entry, looked up, the tested form may be a part): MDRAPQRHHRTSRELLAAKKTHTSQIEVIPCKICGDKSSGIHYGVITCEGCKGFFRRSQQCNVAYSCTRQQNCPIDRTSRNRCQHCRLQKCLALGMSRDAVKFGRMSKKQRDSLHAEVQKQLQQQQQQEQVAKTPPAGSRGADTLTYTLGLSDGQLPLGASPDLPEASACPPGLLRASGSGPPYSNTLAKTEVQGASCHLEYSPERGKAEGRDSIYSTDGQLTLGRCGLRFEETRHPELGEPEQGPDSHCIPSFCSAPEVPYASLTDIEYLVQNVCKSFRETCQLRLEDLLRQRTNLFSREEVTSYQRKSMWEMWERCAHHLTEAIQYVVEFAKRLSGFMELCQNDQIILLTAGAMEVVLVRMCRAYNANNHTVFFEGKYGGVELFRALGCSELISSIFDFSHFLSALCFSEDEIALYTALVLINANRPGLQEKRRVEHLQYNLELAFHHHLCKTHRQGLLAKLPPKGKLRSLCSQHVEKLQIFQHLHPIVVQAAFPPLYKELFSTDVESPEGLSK
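Luminescence from a UAS-regulated Photinus luciferase reporter in stably transfected Drosophila Schneider cells is measured; decreased signal marks ROR gamma inhibition. Fusion expression is induced by 700 uM copper sulfate for 20 hr.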
Sfp inh: inhibitors of Bacillus subtilis Sfp phosphopantetheinyl transferase; Q9F4F7; Biochemical Sfp PPTase activity, qHTS; Potency, µM, for inactives: largest response in the series, negative = inhibition, most hits filed as inhibitors; 310,000 tested, 3.5% active; AID 1490;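 also: the enzyme is Sfp with the accession as filed and its product quenches rhodamine fluorescence; 0% = enzyme reaction without inhibitor and -100% = no enzyme wells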
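After 15 min at room temperature with compound, 15 nM Sfp received 5 uM rhodamine-CoA plus 12.5 uM BHQ-2-ybbR (50 mM Hepes pH 7.6, 10 mM MgCl2). Rate came from the fluorescence difference over 30 min, ex 525/em 598 nm.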
PLK1 PBD block: inhibitors of human PLK1 polo-box domain binding; 360,000 tested, 2.8% active; P53350; Potency, µM, for inactives: max response, negative = inhibition, usual class: inhibitors; Plk1 PBD binding of FITC phosphopeptide, fluorescence polarization; AID 720504; also: series mostly up to about 57 µM; nearly all actives have a fitted effect of over 65% in size
* = called active by the depositor; ? = inconclusive; nt = no result given; [ ] = remark or other dose. In the library only some 12% were active in any assay of this set; here they are far more common. Unless noted, calls follow the shape of the dose curve; as a rule, active = well fitted curve in the direction sought with a large enough effect; inconclusive = small, poorly fitted or top-dose-only effect, or another doubt; inactive = no such curve, though single readings can be large; an effect the other way counts as inactive or inconclusive. Unless noted, % is scaled to controls: 0 for no effect and ±100 for the full control effect; potency is read from the fitted curve at half-maximal effect.

SMILES	ALDH1A1 block	Gal4-VP16 FLuc	RORgamma inh	Sfp inh	PLK1 PBD block
COc1cccc(NC(=S)N(CCCN2CCN(C)CC2)Cc2ccco2)c1	1.6%	-4.5%	1.9%	7.3%	-15.7%
O=C(O)c1c(C(=O)O)c2ccccc2[nH]c1=O	-5.4%	-6.3%	13.2%	17.7%	nt
Cc1ccccc1Br	?	2.2%	-2.3%	nt	nt
Clc1nssc1=Nc1ccccc1	1.58µM*	?	?	20µM*	2.38µM*
O=C(Cc1ccccc1)Nc1ccc(NC(=O)c2ccco2)nc1	3.7%	0.4%	31.5%	11.6%	-3.0%
COc1ccc(C2(c3ccc(OC(C)=O)cc3OC(C)=O)CC(c3ccccc3)NC(=S)N2)cc1 (centres undefined)	8.5%	-4.1%	-43.8%	13.1%	-9.8%
CC(C)c1nnc(NC(=O)c2ccc3c(c2)OCO3)s1	0.5%	?	6.31µM*	5.4%	-6.0%
Cc1nc2scc(C)n2c(=O)c1S(=O)(=O)Nc1ccc(N2CCN(S(C)(=O)=O)CC2)cc1	nt	-14.7%	23.0%	8.1%	26.7µM*
CC1(c2cnc(Nc3ccccc3)s2)CCC(=O)O1 (centres undefined)	17.8µM*	?	18.4%	-0.5%	-6.8%
Cc1ccc(/C(=N/Nc2nc3ccccc3s2)C2=C(O)c3ccccc3C2=O)cc1	-2.4%	?	4.47µM*	79.4µM*	?
CCCCN(C)c1c(C)nc2ccc(C(=O)N(C)CCN(C)C)cn12	nt	nt	nt	nt	-10.4%
CC(C)C[C@@H](CNCC(=O)[C@H](CC(C)C)NC(=O)c1[nH]cnc1C(=O)N[C@H](CN)CC(C)C)NC(=O)c1nc[nH]c1C(=O)N[C@@H](Cc1ccccc1)C(=O)O	nt	nt	nt	nt	21.2µM*
C/C(=N\NC(=O)CSCc1ccc([N+](=O)[O-])cc1)c1ccccc1	-9.7%	-26.3%	?	-10.4%	-2.5%
CC(C)[C@H](NC(=O)[C@@H]1CSC2c3ccccc3C(=O)N21)C(=O)NCc1ccco1 (some centres undefined)	nt	-7.4%	-3.3%	?	-19.3%
CCc1c(C(=O)N/N=C/c2cccs2)nnn1-c1nonc1N	nt	?	12.6µM*	21.0%	-3.5%
Cc1cc(O)cc2c1C1CCC3(C)C(O)CCC3C1C=C2 (centres undefined)	nt	nt	nt	nt	-26.4%
O=C(Nc1ccc2c(c1)OCO2)[C@@H]1[C@@H]2C(=O)N(C3CCCCC3)C(=O)[C@@H]2C2c3ccccc3C=CN21 (some centres undefined)	11.2µM*	3.5%	15.6%	-11.7%	nt
CCNc1nc(SC(C)C(=O)Nc2ccccc2)nc(N2CCOCC2)n1 (centres undefined)	6.7%	8.3%	5.1%	-5.9%	4.4%
CC1CC(=O)Nc2ccccc2N1C(=O)Cn1cnc2ccccc2c1=O (centres undefined)	nt	nt	nt	nt	0.3%
Cc1cccc(-c2n[nH]c(=S)n2/N=C/C=C/c2ccco2)c1	nt	-13.9%	?	?	-14.1%
Cc1ccc(S(=O)(=O)Nc2ccccc2OC(C(=O)OC(C)(C)C)C(=O)OC(C)(C)C)cc1	nt	nt	nt	nt	-3.0%
NNC(=O)c1ccc2[nH]c3c(c2c1)CCCC3	17.8µM*	-1.2%	-18.3%	4.7%	-0.1%
CCOC(=O)c1c(C)[nH]c(C)c1C(=O)COC(=O)/C=C/c1ccco1	nt	nt	nt	nt	-3.7%
Cc1ccc2nc(-c3cc(N)cc(N)c3)oc2c1	?	?	2.82µM*	12.0%	-0.7%
COc1ccc(Cl)cc1C(=O)NC(=S)Nc1cc(-c2nc3ccccc3[nH]2)ccc1C	3.98µM*	9.2%	-10.1%	-16.7%	-17.6%
Cc1cc(Cl)ccc1NC(=S)N(CCCN1CCOCC1)Cc1cccs1	-12.6%	?	?	44.7µM*	10.6µM*
COc1ccc(C(=O)CN2C(=O)c3ccccc3S2(=O)=O)cc1	nt	?	5.62µM*	18.6%	3.5%
O=C(CN1CCCCC1)Nc1nnc(-c2ccccc2)s1	-2.0%	1.7%	20.5%[10 µM]	2.8%	-8.5%
